Source: the supplement of paper PMC8269313
Counter-ions that a name gives are not always drawn.

System: 4T1
Assay: % inhibition of 4T1 cell number vs DMSO control; higher = stronger growth inhibition
Settings: 1 µM, 3 days
Procedure, shortened: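 In 96-well imaging plates whose edge wells went unused, 3000 4T1-H2B-GFP mouse breast cancer cells per well were seeded in 2% FBS medium onto plastic, denuded lung matrix, mCAF1 fibroblast-derived matrix, Matrigel (15 μg/mL) or 0.2% gelatin. Sixteen hours on, kinase inhibitors went in at 1 μM final for 3 days before formalin fixation, DAPI staining and imaging on an INCell Analyzer 2200. Counting of GFP-positive nuclei gave cell numbers, from which percent inhibition relative to control was derived.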

[1] = substrate: lung fibroblast-derived matrix
[2] = substrate: mCAF1 fibroblast-derived matrix

Row | Compound | % inhibition of 4T1 cell number (substrate: Matrigel) [%] | % inhibition of 4T1 cell number (substrate: gelatin) [%] | % inhibition of 4T1 cell number [1] [%] | % inhibition of 4T1 cell number [2] [%] | % inhibition of 4T1 cell number (substrate: plastic) [%]
1 | CC(C)(C)c1nc2c3cc[nH]c(=O)c3c3cc(F)ccc3c2[nH]1 [JAK Inhibitor I] | -23.5 | -101 | -5.54 | 20.7 | -71.6
2 | Nc1ccc(-c2cccc3c(=O)cc(N4CCOCC4)oc23)cc1 | -40.7 | -16.5 | -12 | 28.6 | -60.7
3 | Oc1cccc(-c2nc(N3CCOCC3)c3oc4ncccc4c3n2)c1 | 22.6 | 4.53 | -18.2 | 70.3 | -7.68
4 | CS(=O)(=O)c1ccc(-c2nc(-c3ccc(F)cc3)c(-c3ccncc3)[nH]2)cc1 | 37.9 | 63 | -4.16 | 14.7 | 52.9
5 | c1ccc(-c2n[nH]c3c2oc2ccccc23)cc1 | -3.87 | -77.4 | -1.95 | -3.97 | -64.2
6 | CC[n+]1c(/C=C/N(C)c2ccccc2)n(-c2ccccc2)c2ccc(-c3nc4ccccc4s3)cc21 [Akt Inhibitor IV] | 53.2 | 56.7 | -4.76 | 92.1 | 78.2
7 | Cc1nc(-c2ccccc2)c(-c2ccncc2)o1 | 36.5 | 13.3 | 14.6 | -10.1 | 5.64
8 | CC[C@@H](CO)Nc1nc(NCc2ccc(-c3ccccn3)cc2)c2ncn(C(C)C)c2n1 [CR8, (S)-Isomer] | 99.4 | 98.9 | 60.2 | 95.8 | 96.5
9 | O=C1C(=Cc2ccc(O)cc2)C2=Nc3ccccc3C2=C1C1=C2C(=Nc3ccccc32)C(=Cc2ccc(O)cc2)C1=O [Scytonemin, Lyngbya sp.] | 46.6 | 52.5 | 65.9 | 26.2 | 39.5
10 | CCCCCCCCCCCCCCCCn1cc[n+](Cc2ccccc2)c1C [eEF-2 Kinase Inhibitor, NH125] | 81.5 | 78.5 | 52.8 | 83.2 | 93.2
11 | N#CCCc1ccc2c(c1)-c1[nH]c3ccc([N+](=O)[O-])cc3c1CC(=O)N2 [Alsterpaullone, 2-Cyanoethyl] | 55.6 | 51.8 | -1.58 | 45.1 | 72.9
12 | CC(C)n1cnc2c(NCc3ccccc3O)nc(NCCCO)nc21 [Cdk Inhibitor, p35] | 20.1 | 13.4 | -6.35 | -51.8 | 14.9
13 | N#CC(c1ccnc(NCCc2cccnc2)n1)c1nc2ccccc2s1 (stereo not given) [JNK Inhibitor V] | -8.79 | 6.99 | -8.74 | 52.2 | 8.02
14 | COc1nccc(-c2c(-c3ccc(F)cc3)ncn2C2CCC(O)CC2)n1 (stereo not given) | 46.2 | 34.2 | -8.71 | -18.3 | 19.8
15 | NS(=O)(=O)c1ccc(N=Nc2c(O)[nH]c3ccc(Br)cc23)cc1 [Cdk2 Inhibitor II] | 14.7 | 31.6 | -5.54 | 18.1 | -9.24
16 | c1cc(-c2cnn3cc(-c4ccc(OCCN5CCCCC5)cc4)cnc23)ccn1 [AMPK Inhibitor, Compound C] | 49.6 | 27.5 | 12.9 | 7.87 | 52.8
17 | O=C(c1cc2cc(O)ccc2[nH]1)c1cc2cc(O)ccc2[nH]1 [Flt-3 Inhibitor II] | 13.9 | 26.6 | 23.8 | 22.7 | -36.1
18 | COc1ccc2nc3n[nH]c(C)c3c(NCCOCCO)c2c1 | 28.3 | 44.2 | 1.01 | -1.22 | 23.2
19 | CCCCc1c(-c2ccc(OC)cc2)[nH]c2nccnc12 [Aloisine, RP106] | 39.6 | 41.7 | -14.4 | -9.32 | 46.9
20 | O=S(=O)(NCCNC/C=C/c1ccc(Br)cc1)c1cccc2cnccc12 [H-89, Dihydrochloride] | -2.21 | 25.6 | -2.1 | 36 | -37.5
21 | Cc1cc(C=C2C(=O)C=CC2=O)cc(C)c1O | 32.9 | 68.1 | 10.9 | -26.2 | 32.3
22 | COc1cc(OC)c(C=C2C(=O)Nc3ccccc32)c(OC)c1 | 85.7 | 85.1 | 86.7 | 84.2 | 70.1
23 | CCCCc1c(-c2ccc(O)cc2)[nH]c2nccnc12 [Aloisine A] | 53.4 | 38 | 1.62 | -3.45 | 48.1
24 | Cn1cc(C2=C(c3cn(CCCSC(=N)N)c4ccccc34)C(=O)NC2=O)c2ccccc21 | -9.32 | 35.1 | -2.42 | 48.6 | -25.7
25 | Cc1ccc(NC2=CC(=O)c3sc(C)nc3C2=O)cc1 [Cdk4 Inhibitor III] | -14.1 | 30.5 | 99.5 | 12.4 | -21.1
26 | CCOc1nc(NC(=O)Cc2cc(OC)ccc2OC)cc(N)c1C#N [JNK Inhibitor VIII] | -7.17 | 11.6 | -17.8 | 31.4 | -42.5
27 | O=c1cc(N2CCOCC2)oc2c1ccc1ccccc12 [DNA-PK Inhibitor II] | 9.66 | -23.4 | 34.1 | -9.82 | -13
28 | O=C(O)c1ccc2c3c1cccc3c(=O)n1c3ccccc3nc21 | 30.6 | 44.3 | -11.4 | 31.2 | 32.2
